Bioassay records: PubChem BioAssay, National Center for Advancing Translational Sciences (NCATS)
This is a sample that favours compounds with a hit; in the whole collection about 18% have one here.
TDP1 cell noCPT = qHTS for Inhibitors of human tyrosyl-DNA phosphodiesterase 1 (TDP1): qHTS in cells in absence of CPT | DT40 Tdp1-/- hTDP1 cells, no CPT, ATP luminescence, 48 h | 420,000 tested, 15% active | AID 686978, 2013 | Potency, µM (top dose mostly 46.2 µM), inactives show top-dose activity change, negative = growth inhibition, actives largely listed as inhibitors; further: potency means the concentration at half of the fitted maximal effect; on the % scale 0 is the no-effect control and ±100 the full control effect; nearly all actives have a fitted effect of over 55% in size
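No-CPT arm: Tdp1-/-;hTDP1 DT40 cells (400/well) plus compounds, incubated ≥48 hr at 37 °C. Readout CellTiter-Glo luminescence.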
TGFb SMAD3 inh = blocks TGF-b signaling; HepG2 CAGA-GFP TGF-b/SMAD3 reporter, GFP fluorescence, 18 h; TGF-beta stimulated, 500 pg/mL final; 410,000 tested, 1.2% active; Potency, µM (doses to about 46.1 µM), for the others: at the highest dose activity, negative = inhibition, actives largely listed as inhibitors; further: potency means the concentration at half of the fitted maximal effect; on the % scale 0 is the no-effect control and ±100 the full control effect; nearly all actives have a fitted effect of over 65% in size
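TGF-beta reporter screen: HEPG2 CAGA-GFP, 1% FBS, 500 pg/mL TGF-beta final, 18 h; per-cell GFP summed per well; curves fitted and categorized by class.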
HepG2 viability = kills HepG2 cells in TGF-b inhibitor counter-screen; HepG2 CAGA-GFP viability, ATP luminescence, 18 h; Potency, µM (highest dose often 46.1 µM), for inactives: at the highest dose activity change, negative = cytotoxicity, actives largely listed as cytotoxic; 410,000 tested, 0.76% active; AID 588856; further: potency means the concentration at half of the fitted maximal effect
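CellTiter-Glo luminescence gave cytotoxicity after 18 hours at 37 degrees C. The cells were HepG2 CAGA-GFP in 1% FBS DMEM, stimulated with 500 pg/mL TGF-beta after compound addition. %Activity was normalised to no-cell wells (complete cell-killing) and DMSO (no toxicity), and curves were fitted and classified.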
TDP1 block = blocks human tyrosyl-DNA phosphodiesterase 1; AID 485290; 350,000 tested, 0.28% active; recombinant TDP1, AlphaScreen DNA substrate cleavage; Q9NUW8; Potency, µM (series often up to 130 µM), for the others: top-dose activity change, negative = inhibition, hits mostly inhibitors; further: potency means the concentration at half of the fitted maximal effect; on the % scale 0 is the no-effect control and ±100 the full control effect; nearly all actives have a fitted effect of over 40% in size
Target sequence (Q9NUW8 whole entry, looked up): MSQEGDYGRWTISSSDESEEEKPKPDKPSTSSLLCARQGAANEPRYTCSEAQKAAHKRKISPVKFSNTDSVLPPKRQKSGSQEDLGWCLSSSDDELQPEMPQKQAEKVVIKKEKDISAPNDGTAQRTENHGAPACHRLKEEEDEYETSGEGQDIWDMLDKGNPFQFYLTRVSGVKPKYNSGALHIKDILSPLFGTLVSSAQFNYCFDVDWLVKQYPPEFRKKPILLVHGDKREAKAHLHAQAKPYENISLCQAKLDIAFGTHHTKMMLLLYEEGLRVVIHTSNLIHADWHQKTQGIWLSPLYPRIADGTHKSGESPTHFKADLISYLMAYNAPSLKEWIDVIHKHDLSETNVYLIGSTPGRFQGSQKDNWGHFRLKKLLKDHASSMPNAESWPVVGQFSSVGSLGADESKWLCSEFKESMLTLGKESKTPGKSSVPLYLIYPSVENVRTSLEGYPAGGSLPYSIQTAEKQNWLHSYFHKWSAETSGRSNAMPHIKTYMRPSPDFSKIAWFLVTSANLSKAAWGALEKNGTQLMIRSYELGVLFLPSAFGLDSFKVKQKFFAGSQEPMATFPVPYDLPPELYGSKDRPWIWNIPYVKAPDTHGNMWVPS
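Recombinant human Tdp1 (E. coli-expressed, 1 nM final) preincubated with compounds 15 min at room temperature, then 5'-biotin/3'-phosphotyrosine-FITC DNA substrate (15 nM final) added for 5 min. AlphaScreen beads (10 ug/ml final) added 10 min; cleavage lowers signal.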
TDP1 cell CPT = growth inhibition of DT40 Tdp1-/-;hTDP1 cells with camptothecin (screen for TDP1 inhibitors); 420,000 tested, 12% active; Potency, µM (series often up to 46.2 µM), inactives show at the top dose activity change, negative = growth inhibition, actives largely listed as inhibitors; chicken DT40 Tdp1-/-;hTDP1 cells + 20 nM CPT, ATP luminescence, 48 h; AID 686979; further: potency means the concentration at half of the fitted maximal effect; on the % scale 0 is the no-effect control and ±100 the full control effect; nearly all actives have a fitted effect of over 55% in size
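Chicken DT40 Tdp1-/- cells complemented with human TDP1, 400 cells/well, exposed to compounds plus 20 nM camptothecin for at least 48 h at 37 C; viability read as ATP content by CellTiter-Glo luminescence.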
IL1B secr inh = inflammasome signaling inhibition, IL-1 beta readout; THP-1 LPS/ATP IL-1B secretion, AlphaLISA, 16 h; hits give low values; activity change, % at 57.5 µM; 360,000 tested, 4.7% active; AID 743279; in the data active means activity change below about -50%; inconclusive means mostly about -30% to -49%; further: on the % scale 0 is the no-effect control and ±100 the full control effect
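Secreted IL-1B measured by AlphaLISA bead assay after 16 h compound exposure of THP-1 cells; compounds (final up to 57.5 uM) added 1 h before LPS (250 ng/mL) and ATP (1.25 mM) stimulation; lower signal means less secretion.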
An asterisk follows results filed as active; i = inactive; ? = inconclusive; . = not tested or not shown; [ ] = remark or other dose. Unless noted, the call rests on the fitted dose curve; in most records, active means well fitted curve in the direction sought with a large enough effect; inconclusive means small, poorly fitted or top-dose-only effect, or another doubt; inactive means no such curve, though single readings can be large; an effect the other way counts as inactive or inconclusive.

SMILES	TDP1 cell noCPT	TGFb SMAD3 inh	HepG2 viability	TDP1 block	TDP1 cell CPT	IL1B secr inh
COc1ccc(N2CSC3=C(C#N)C(c4cc(OC)ccc4OC)CC(=O)N3C2)c(OC)c1 (centres undefined)	?	-6%	2%	9%	?	52
CCC(C)c1ccccc1N1CC(C(=O)Nc2cccc(S(=O)(=O)N3CCOCC3)c2)CC1=O (centres undefined)	18µM*	?	-1%	2%	18µM*	i
COc1cc(C#N)c(NC(=S)N2CCOCC2)cc1OC	.	.	.	3%	.	.
CCOc1ccc(OCC)c(S(=O)(=O)NC2CC(C)(C)NC(C)(C)C2)c1	-19%	1%	-31%	2%	-12%	-59*
O=S(=O)(c1cccc(-c2nnc(SCc3nc4ccccc4s3)o2)c1)N1CCOCC1	?	-9%	0%	6%	18µM*	-19
CN1C(=O)C(C)(C)c2cc(S(=O)(=O)N3CCCC3C(=O)Nc3ccc(F)cc3)ccc21 (centres undefined)	?	1%	-24%	-3%	?	.
CC(=O)Oc1ccccc1C1=NN(C(=O)/C=C/c2ccccc2)C(c2ccccc2)C1 (centres undefined)	18µM*	0%	5%	-3%	?	-15
CCCCCCCCCC[n+]1cccc2cc(Cl)ccc21	1.3µM*	?	-84%	.	1.3µM*	.
CC(C=CC(O)=C1C(=O)CNC1=O)=C[C@@H](C)C1OC2(C)OC(C(=O)C3O[C@@]32C)C1C (some centres undefined)	-5%	.	.	.	-1%	27
CN1CCN(c2nc(-c3cccc([N+](=O)[O-])c3)nc3ccccc23)CC1	?	-5%	-21%	.	?	.
CC1CN(C(=O)CCC(=O)NCc2ccccn2)c2ccccc2O1 (centres undefined)	4%	-7%	-8%	.	13%	-6
Cc1cc(C)nc(N/N=C/c2ccccc2OCc2ccccc2)n1	?	?	-43%	5%	?	-10
Cc1cccc(C(=O)Nc2c(-c3ccc(F)cc3)nc3ccccn23)c1	?	-28%	-14%	6%	?	.
COc1ccc(C(=O)/C=C/c2cc(C(=O)O)cc3c2OCOC3)c(O)c1	23µM*	15%	13%	-7%	?	-94*
Nc1c(N2CCCC2)cc(Cl)c2nonc12	?	10µM*	-96%	-5%	?	11
COc1ccc(-n2c(SCCC(C)C)nc3sc4c(c3c2=O)CC(C(C)C)OC4)cc1 (centres undefined)	.	-1%	-2%	.	.	.
CCOC(=O)c1cccc(NC(=O)c2ccccc2C)c1	?	0%	0%	5%	-2%	-5
O=C(Nc1cc2c(cc1C(=O)c1cccc(Br)c1)OCCO2)c1ccccc1F	.	5%	-13%	5%	.	.
CC(C)C[C@H]1CNC(=S)N1CC1CCCN1C[C@H](CC(C)C)N1C[C@H](Cc2ccc(O)cc2)N(CC2CCCCCC2)C1=S (some centres undefined)	18µM*	?	-54%	.	23µM*	-5
Cc1sc(NC(=O)c2ccco2)c(C(c2cccnc2)N2CCN(c3ccc(F)cc3)CC2)c1C (centres undefined)	5.8µM*	-20%	-15%	9%	1.8µM*	?
CCCOc1ccc(NC(=O)CC2C(=O)N(c3ccc(C)cc3)C(=O)N2C(C)C)cc1 (centres undefined)	?	-23%	-23%	11%	?	.
CN(C)c1cccc(C(=O)NCC2Cc3cccc(-c4cncnc4)c3O2)c1 (centres undefined)	-26%	.	.	.	-8%[9.04 µM]	.
COc1ccccc1CNC(=O)CCCCn1c(=O)c2ccccc2n(Cc2ccccc2C)c1=O	2.9µM*	4%	-18%	-1%	5.8µM*	.
CCCCCC(=O)N1C[C@@H](n2cc(C3CC3)nn2)[C@H](O)C[C@@H]1c1ccc(OC)cc1	?	-14%	-15%	.	?	22
Cc1cc(C)cc(N2C(N)=NC(N)=NC2c2cccc(Cl)c2)c1 (centres undefined)	5.2µM*	0%	-13%	.	?	-54*
SMILES	TDP1 cell noCPT	TGFb SMAD3 inh	HepG2 viability	TDP1 block	TDP1 cell CPT	IL1B secr inh
Cc1cccc(NC(=O)c2ncn3c2C(=O)N[C@H](C)C3)c1	?	-15%	-8%	.	-17%	-21
COc1ccc(CCNS(=O)(=O)c2cccc(C(=O)O)c2)cc1OC	16µM*	0%	-20%	-4%	21µM*	13
Cc1cc(C)cc(-n2ccnc2SCC(=O)Nc2ccc(C)c(Cl)c2)c1	18µM*	?	-29%	8%	16µM*	.
O=C(O)c1ccc(-c2noc(-c3ccc(F)cc3)n2)cc1	.	-27%	-8%	.	.	.
CCCC(=O)NC(C)c1nc2ccccc2n1Cc1ccccc1 (centres undefined)	?	-5%	-39%	0%	-17%	.
COc1ccc(CNC(=O)CCCc2nnc3n(CCC(C)C)c(=O)c4sccc4n23)cc1	18µM*	?	-27%	5%	18µM*	.
COc1ccccc1NC(=O)Nc1nc(CC(=O)Nc2ccc(N(C)C)cc2)cs1	?	-4%	2%	.	?	?
COc1cc2c(cc1OC)CN(C(=O)c1ccc(N3CCCC3)c([N+](=O)[O-])c1)CC2	23µM*	?	-2%	.	21µM*	-56*
COc1ccc(NC(NC(=O)c2ccc(OC)cc2)C(Cl)(Cl)Cl)cc1 (centres undefined)	?	0%	-10%	10%	?	-78*
COC(=O)N1[C@H](C)C=C[C@]1(Cc1ccccc1)C(=O)NCCCNc1ncc(C(F)(F)F)cc1Cl	?	?	-19%	10%	?	-6
COCCNc1nc(NCCOc2ccccc2Cl)c2sccc2n1	16µM*	7%	-34%	.	13µM*	-23
CC(=O)Nc1cc(-c2cccc(NS(C)(=O)=O)c2)cn2c(-c3ccccc3)cnc12	?	3%	-17%	.	?	-16
Cc1ccc(S(=O)(=O)CCSc2cccc(C(=O)O)c2)cc1	12%	-14%	-39%	.	15%	-20
CC(=O)c1c(N2CCCC2)nc(=S)n(-c2ccccc2)c1C	8.2µM*	0%	-27%	7%	12µM*	-4
COc1ccc(CCN(C)CCCC(C#N)(c2cc(OC)c(OC)c(OC)c2)C(C)C)cc1OC (centres undefined)	21µM*	12%	-8%	-3%	?	-24
Cc1cc(C(=O)NCc2ccccc2Cl)n(-c2ccccc2)n1	?	2%	1%	.	?	0
